Compound activity: PubChem BioAssay, National Center for Advancing Translational Sciences (NCATS)
Pf growth 96h: Primary qHTS for delayed death inhibitors of the malarial parasite plastid, 96 hour incubation. P. falciparum luciferase reporter growth, 96 h. Potency, µM (titrated, usually from 28.7 µM), hits mostly inhibitors. actives 6.9% (n = 320,000). AID 504834, 2011
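Parasite growth measured via integrated firefly luciferase reporter in P. falciparum. Infected erythrocytes at 2% hematocrit, 0.05% parasitemia final were treated 96 hours at 37 C under 5% CO2, and luminescence was read.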
SARS PLpro yeast: qHTS of Yeast-based Assay for SARS-CoV PLP. AID 485353, 2010. S. cerevisiae expressing SARS-CoV PLpro, growth rescue. Potency, µM (series often up to 32.9 µM), actives largely listed as activators. actives 0.19% (n = 330,000); calls by dose curve; also: nearly all actives have a fitted effect of over 55% in size
AMA1-RON2 inh: qHTS for Inhibitors of AMA1-RON; Towards Development of Antimalarial Drug Lead: Primary Screen; Potency, µM (top dose mostly 58.2 µM), actives largely listed as inhibitors; Plasmodium falciparum AMA1 (3D7) - RON2 peptide interaction; AlphaScreen AMA1-biotinylated RON2 peptide binding; actives 0.2% (n = 360,000); also: nearly all actives have a fitted effect of over 45% in size
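AMA1 (3D7) with his tag at 25 nM final met compounds first, then biotinylated RON2 peptide at 25 nM; detection used donor plus acceptor beads, 10 µg/mL apiece, read by AlphaScreen after 30 min at room temperature.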
Shiga inhibitor: A qHTS for Small Molecule Inhibitors of Shiga Toxin; Vero cells, Shiga toxin protein synthesis inhibition reporter; inhibition, % at 38.7 µM; actives 9.2% (n = 290,000); in the data active = inhibition mostly above about 28%, no sharp cut-off; inactive = mostly below about 43%
Pf growth 48h: Primary qHTS for delayed death inhibitors of the malarial parasite plastid, 48 hour incubation; P. falciparum luciferase growth in erythrocytes, 48 h; Potency, µM (top dose mostly 28.7 µM), actives largely listed as inhibitors; actives 5.9% (n = 310,000); AID 504832, 2011
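Cell-based growth assay: transgenic P. falciparum expressing firefly luciferase, cultured in red cells within RPMI 1640 containing 0.5% w/v Albumax, 24 mM bicarbonate and gentamycin. A drop in luciferase activity indicates inhibition.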
Cycloheximide cs: Cycloheximide Counterscreen for Small Molecule Inhibitors of Shiga Toxin; AID 2314, 2010; actives 12% (n = 300,000); max response, %; cell reporter, cycloheximide protein synthesis inhibition counterscreen; in the data active = max response mostly above about 13%, no sharp cut-off; inactive = mostly below about 14%; also: read at 38.3 µM for the half of the compounds with a filed dose
Each line names hits and unclear results; the compound was inactive in the other large screens. Shown are actives, neighbours in structure and some others; about 19% of the full set was active somewhere. Unless noted, calls follow the shape of the dose curve; as a rule, active = well fitted curve in the direction sought with a large enough effect; inconclusive = small, poorly fitted or top-dose-only effect, or another doubt; inactive = no such curve, though single readings can be large; an effect the other way counts as inactive or inconclusive.

Oc1oc(-c2ccccc2)nc1C=NCc1ccccc1	Shiga inhibitor 119, Cycloheximide cs 61 (no result: Pf growth 48h)
Cc1cc(=O)oc2cc(NC(=O)c3ccc(OC(F)F)cc3)ccc12	Shiga inhibitor 43, Cycloheximide cs 21
CC(C)(C)NC(=O)C1(C)CCC(=O)N1C1CC1 (stereo unspecified)	none (no result: Pf growth 96h, SARS PLpro yeast, Shiga inhibitor, Pf growth 48h, Cycloheximide cs)
C/C(=N\NC(=S)Nc1c(C)cccc1C)c1ccc(O)cc1	none
O=C(N/N=C/c1cccc(Cl)c1)c1c(O)c2c([nH]c1=O)CCCC2	Cycloheximide cs 18
Cc1c(C(=O)NCc2ccccc2)c(-c2ccccc2)nn1-c1ccccc1	Pf growth 96h inconclusive (no result: Pf growth 48h)
CCCCC(=O)Nc1sc2c(c1C(N)=O)CCC2	Shiga inhibitor 45, Cycloheximide cs 32 (no result: Pf growth 96h)
Cc1c(C(=O)N(Cc2ccncc2)CC2CCCO2)oc2c(F)cccc12 (stereo unspecified)	Pf growth 96h 10µM
Cc1nc2sc(C(=O)Nc3ccccc3Cc3ccccc3)c(C)c2c(=O)[nH]1	Pf growth 96h inconclusive, Pf growth 48h inconclusive
CC(/C=N/NC(=O)c1ccc(Br)cc1)=C\c1ccccc1	Pf growth 96h inconclusive (no result: Pf growth 48h)
O=[N+]([O-])c1cccnc1N/N=C/c1ccccc1O	Shiga inhibitor 78, Cycloheximide cs 43
Cc1cccc2nc(CSCc3ccco3)cn12	Shiga inhibitor 82, Cycloheximide cs 31
COc1cc(C(=O)OCCN2CCOCC2)cc(OC)c1OC	none
C=C(C)CNC(=S)N/N=C/c1ccc([N+](=O)[O-])cc1	Pf growth 48h 11.7µM
Nc1nc2n(n1)C(c1cccc(Cl)c1)CC(c1ccc(F)cc1)N2 (stereo unspecified)	Pf growth 96h inconclusive (no result: Pf growth 48h)
CN1CCN(c2nc(-c3ccc(Cl)cc3)nc3ccccc23)CC1	Pf growth 96h inconclusive
COc1ccc(C(=O)O/N=C(\N)c2ccccc2)c(OC)c1	Cycloheximide cs 32
O=C(c1ccccc1)N(Cc1cccs1)C1CCS(=O)(=O)C1 (stereo unspecified)	Pf growth 96h 0.37µM
O=C1C(Cc2ccccc2)Nc2ncnc(N3CCc4ccccc4C3)c2N1Cc1ccccc1 (stereo unspecified)	none (no result: Pf growth 96h, Shiga inhibitor, Pf growth 48h, Cycloheximide cs)
OC(CCN1CCCCC1)c1ccc(-c2ccccc2)cc1 (stereo unspecified)	Pf growth 96h 4.65µM, Shiga inhibitor 72.1, Cycloheximide cs 51.7 (no result: Pf growth 48h)
C=C1C(=O)OC2CC1C(O)CC(C)=CCCC(C)=CC(O)CC2C (stereo unspecified)	none (no result: Pf growth 96h, SARS PLpro yeast, Shiga inhibitor, Pf growth 48h, Cycloheximide cs)
O=C(c1cc(-c2ccc(F)cc2)on1)N1CCCC1	Shiga inhibitor 66, Cycloheximide cs 50 (no result: Pf growth 96h)
CCOc1cc2[nH]c(=O)n(CCCCCC(=O)NC3CCCC3)c(=O)c2cc1OCC	Pf growth 96h 10µM, Pf growth 48h inconclusive
CCCc1ccc(-c2cc(NC(=O)CSc3nnc(N)s3)n(-c3ccccc3)n2)cc1	Shiga inhibitor 99, Cycloheximide cs 43
CC(C)(C)c1ccc(NC(=O)N2CCCN(c3ccc([N+](=O)[O-])cn3)CC2)cc1	Pf growth 96h inconclusive, Pf growth 48h 8.28µM
N/C(=N\OC(=O)/C=C/c1ccccc1Cl)c1ccccn1	none
CN(C)c1ccc2c(c1)N=C(c1ccco1)OP2(=S)N1CCOCC1 (stereo unspecified)	SARS PLpro yeast inconclusive, Shiga inhibitor 77, Cycloheximide cs 31
COC(=O)c1ccc(NC(=O)CSc2nnc(COc3ccccc3)n2C)cc1	Pf growth 48h 8.28µM
O=c1ccc(-c2ccc(S(=O)(=O)N3CCN(c4ccccc4)CC3)o2)n[nH]1	Pf growth 48h inconclusive
CCCCC(c1nnnn1CCOC)N1CCN(C(=O)c2ccco2)CC1 (stereo unspecified)	AMA1-RON2 inh inconclusive (no result: Pf growth 96h)
CCOCCCNC(=S)Nc1ccc2nc(N3CCOCC3)cc(C)c2c1	Pf growth 96h 15µM
CCc1ccc(N(CC(=O)NC(C)C)C(=O)CCC(=O)Nc2ccccn2)cc1	Pf growth 96h inconclusive
CC1CCCCN1C(=O)COC(=O)/C=C/c1ccc2ccccc2n1 (stereo unspecified)	Pf growth 96h inconclusive, Shiga inhibitor 48, Cycloheximide cs 48
CC1=C(C(=O)Nc2ccccc2)C(c2sccc2C)n2nnnc2N1 (stereo unspecified)	none (no result: AMA1-RON2 inh, Pf growth 48h)
COc1cccc(-c2cc(C(=O)N3CCN(c4ccc(F)cc4)CC3)no2)c1	none
CC(C)(C)OC(=O)N1CCCN(C(=O)Nc2ccc(OC(F)(F)F)cc2)CC1	Pf growth 96h inconclusive, Pf growth 48h inconclusive
Cc1ccc(/C(N)=N/OC(=O)CCc2ccccc2)cc1	Shiga inhibitor 91, Cycloheximide cs 33
COc1cc(C(=O)OCC(=O)NC(=O)C2CCCCC2)ccc1OC(F)F	Pf growth 48h inconclusive
COc1ccc(NC(=O)COc2nsnc2N2CCOCC2)cc1	none
CCN(CC)C(=O)COc1ccc2c3c(c(=O)oc2c1C)CCCC3	Pf growth 96h inconclusive, Pf growth 48h inconclusive
COC(=O)CN1C(=S)N(Cc2ccccc2)C(=O)C1CC(=O)Nc1ccc(OC)cc1 (stereo unspecified)	Pf growth 48h 4.15µM
Cc1cc(/C=C2\Cc3ccccc3C2=O)c(C)n1-c1ccccc1	Shiga inhibitor 159, Cycloheximide cs 80
Cc1ccc(C(C)C)c(OCc2ccc(-c3nnco3)cc2)c1	none (no result: Pf growth 96h)
COC(=O)CSc1nc2cc3c(cc2cc1C#N)OCO3	Shiga inhibitor 89.6, Cycloheximide cs 38.0 (no result: Pf growth 96h)
O=C(c1cc(-c2ccccc2)on1)N1CCCCCC1	Shiga inhibitor 71, Cycloheximide cs 29
CC1(C)CC(=O)C=C(NNC(=O)c2ccc(N)cc2)C1	none
O=S(=O)(Nc1ccccn1)c1ccc(Cl)cc1	none (no result: Pf growth 96h)
O=C(Cc1cccs1)NCc1cccc(Br)c1	Shiga inhibitor 66.3, Cycloheximide cs 28.8
O=C(NC(C(=O)c1ccccc1)n1cnccc1=O)c1ccccc1 (stereo unspecified)	none
CCOc1ccc(S(=O)(=O)N2CCN(C(=O)c3sccc3C)CC2)cc1	none (no result: Pf growth 48h)
CCOC(=O)C1CCN(C(=O)COC(=O)c2ccc([N+](=O)[O-])o2)CC1	Pf growth 96h 12µM, Pf growth 48h inconclusive (no result: Shiga inhibitor, Cycloheximide cs)
